PubChem BioAssay AID485364 (National Center for Advancing Translational Sciences (NCATS), 2010)
About 11,000 (3.1%) of roughly 360,000 compounds were called active. Inconclusive results (about 4%) are left out. The list comes from a sample in which actives are over-represented; it also holds similar structures and randomly drawn compounds. Values without a mark were called inactive. Calls come from the whole dose curve; as a rule, active = well fitted inhibition curve with a large enough effect; inconclusive = small, poorly fitted or top-dose-only effect; inactive = no such curve, though single readings can be large or run the other way.

Biological target: Schistosoma mansoni thioredoxin glutathione reductase (TGR) (UniProt Q962Y6)
Experiment: qHTS Assay for the Inhibitors of Schistosoma Mansoni Peroxiredoxins; note: nearly all actives have a fitted effect of over 60% in size
Details: purified TGR, DTNB reduction, TNB absorbance 405 nm; series mostly up to 114 µM; activity change, negative = inhibition: at the top concentration
How it was run: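 First, TGR (20 nM dispensed) and NADPH were mixed with compound. Second, a 15 min room-temperature incubation followed. Third, further NADPH and then DTNB were added to start the reaction. Finally, TNB absorbance was monitored kinetically.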
% is set by controls: 0 for no effect and ±100 for the full control effect; potency is the fitted concentration of half-maximal effect.

SMILES	activity change, negative = inhibition	Potency
CN1CCc2nc(SC(C(=O)O)c3ccccc3)c(C#N)c(-c3cccs3)c2C1 (centres undefined)		39.8 µM (active)
Cc1occc1C(=O)NNC(=S)NCC(C)C	-10.8%	
Cc1cc(C)c(NC(=O)CN2C(=O)c3cccnc3Oc3ccc(Cl)cc32)c(C)c1	1.99%	
COc1ccc(NC(=O)C(=O)NCc2ccco2)cc1	0.649%	
CCS(=O)(=O)N1CCc2cc(C(=O)N3CCN(c4ccccc4OC)CC3)ccc21	-8.48%	
Cc1ccccc1NC(=O)c1c(NC(=O)c2ccccc2F)sc2c1CCC(C)C2 (centres undefined)	-0.827%	
CCOc1ccccc1CNC(=O)c1ccc2c(c1)nc1n2CCC(C)C1 (centres undefined)	-0.951%	
CCn1c(SCC(=O)Nc2nccs2)nnc1-c1ccco1	-7.64%	
COc1ccc(-c2c(C)c3ccc(O)c(CN4CCN(C)CC4)c3oc2=O)cc1OC	-9.47%	
C#CC(CCN1CCCCC1)(OC)c1ccccc1 (centres undefined)	9.25%	
CC(C)(C)NC(=O)CSc1nc(-c2ccc(F)cc2)cc(C(F)(F)F)n1	3.3%	
COc1ccc(C(=O)CC2C(=O)N(C)C(=O)N(C)C2=O)cc1		25.1 µM (active)
S=C(Nc1cccnc1)Nc1ccccn1	-24.5%	
CCCCCCC(O)(CCN1CCCCC1)c1ccccc1 (centres undefined)	2.75%	
CC(/C=C/C1(O)C(C)CC(=O)CC1(C)C)OC1OC(CO)C(O)C(O)C1O (centres undefined)		25.1 µM (active)
CCCN(C(=O)Cn1ncc2c([nH]c3ccc(C)cc32)c1=O)c1ccccc1C	0.145%	
Cc1ccc(NC(=O)c2cn3c4c(ccc(Cl)c4c2=O)OC(C)C3)cc1C (centres undefined)	-0.119%	
O=C(c1ccco1)n1nc(-c2ccc(Cl)cc2)nc1NCc1ccccc1	-1.85%	
Fc1cc(Br)ccc1NC(=S)Nc1cccnc1		10 µM (active)
CCOc1ccc(C2C3=C(CCCC3=O)N(CC(=O)O)C3=C2C(=O)CCC3)cc1		44.7 µM (active)
Cc1cccc(N2CCN(C(=O)c3cc4c(=O)oc5ccccc5c4s3)CC2C)c1 (centres undefined)	4.3%	
O=C(Nc1ccc(N2CCOCC2)cc1)c1ccc2c(c1)OCO2	3%	
Cc1ccc(Cl)cc1NC(=O)NC1COc2ccccc2C1 (centres undefined)	2.72%	
Cc1c(NC(=O)Nc2ccc(F)c(Cl)c2)c(=O)n(-c2ccccc2)n1C	5.55%	
Cc1ccc(CNC(=O)CCCNC(=O)c2ccc(Cl)cc2)n1C		25.1 µM (active)

SMILES	activity change, negative = inhibition	Potency
CCc1ccc(S(=O)(=O)c2nnn3c2nc(NCc2ccccc2OC)c2cc(Cl)ccc23)cc1	8.14%	
Cc1ccc(C(=O)N/C(=C/C=C/c2ccccc2)C(=O)NCc2ccco2)cc1	0.675%	
COc1ccc(-c2[nH]nc3c2C(c2ccncc2)C(C#N)=C(N)O3)cc1 (centres undefined)	-12.7%	
Cc1ccccc1-c1nc(CS(=O)(=O)CC(=O)N2CCc3ccccc3C2)c(C)o1		3.55 µM (active)
C=CCNC(=O)CSc1nc2scc(-c3ccco3)c2c(=O)n1CC=C		39.8 µM (active)
CCOc1cccc(CC(=O)N2CCc3c([nH]c4ccccc34)C2c2ccc(F)cc2)c1OCC (centres undefined)	4.64%	
CC(=O)c1ccc(NC(=O)CSc2nc(-c3ccccc3F)nc3c2c(=O)n(C)c(=O)n3C)cc1	-9.4%	
Cc1ccc(OCC(=O)Nc2ccccc2C(=O)NC2CC2)cc1	-0.415%	
Cc1ccc(COC(=O)CN2C(=O)NC3(CCCC3)C2=O)cc1	-26.1%	
Cc1ccc(CN2CCN(Cc3ccc4ncccc4c3)CC2CCO)cc1 (centres undefined)	1.94% [at 57.1 µM]	
CCOC(=O)N1CCN(C(c2cccnc2)c2ccc3cccnc3c2O)CC1 (centres undefined)		0.316 µM (active)
Cc1ccc(NC(=O)CCCNC(=O)c2ccc(Cl)cc2)cc1S(=O)(=O)N1CCCCC1	-0.386%	
Cc1ccc(C)c(Cn2c(CCCNC(=O)C3CCCCC3)nc3ccccc32)c1	19%	
Cn1c(C(=O)N2CCC(C(=O)N3CCN(c4ccccc4)CC3)CC2)cc2sccc21	1.1%	
CCc1ccc(NC(=O)Cn2c(=O)n(CCC(=O)NCc3ccc4c(c3)OCO4)c(=O)c3ccccc32)cc1	0.572%	
Cc1cc(C)cc(OCC(=O)Nc2nc(-c3ccc(F)cc3)ns2)c1	6.53%	
Cc1ccc(Oc2c(C(F)(F)F)oc3c(CN4CCCCC4)c(O)ccc3c2=O)cc1	-1.67%	
CCc1ccc(Nc2nn3c(=O)c4cc5c(cc4nc3s2)OCO5)cc1	-4.94%	
O=C(NCC1CCCO1)/C(=C\c1ccco1)NC(=O)c1ccccc1 (centres undefined)	-35.4%	
COc1ccc(CC(=O)Nc2nnc3n2CCS3)cc1OC	-0.169%	
COc1cc(NS(=O)(=O)c2ccc(NC(=O)CN3C(=O)c4ccccc4C3=O)cc2)ncn1	9.44%	
Cc1nc2nc(SCC(=O)N(Cc3ccccc3)C(C)C)nn2c(C)c1Cc1ccccc1Cl	-0.675%	
CCCc1[nH]nc2c1C(c1ccc(Br)s1)C(C#N)=C(N)O2 (centres undefined)	-35.1%	
O=C(Nc1ccc(C(=O)OCc2cc(=O)n3nc(C4CC4)sc3n2)cc1)c1ccc(F)cc1	-6.43%	
Cc1ccccc1CNC(=O)C(=O)NCC(c1cccs1)S(=O)(=O)c1cccs1 (centres undefined)		25.1 µM (active)

SMILES	activity change, negative = inhibition	Potency
CN(c1ccccc1)S(=O)(=O)c1ccc(Cl)c(C(=O)OCC(=O)N2CCOCC2)c1	-2.25%	
COc1ccccc1CNC(=O)C(=O)NCC(c1cccs1)S(=O)(=O)c1cccs1 (centres undefined)		25.1 µM (active)
COc1cc(NS(=O)(=O)c2ccc(NC(=S)NC(=O)c3ccccc3)cc2)nc(OC)n1		20 µM (active)
c1ccc(-c2nccc(-c3ccc(-n4cnc5ccccc54)cc3)n2)nc1	3.5%	
Cc1ccc(SCC(=O)Nc2ccc3oc(-c4ccccc4F)nc3c2)cc1	-9.68%	
O=c1c2ccccc2oc2nc(C3CCCCC3)n(Cc3ccco3)c(=O)c12	-23.6%	
COc1ccc(C(=O)C[n+]2ccc(C)cc2)cc1	3.8%	
O=[N+]([O-])c1cc(C(F)(F)F)ccc1NN=C1CCCC1	-15.3%	
COc1cccc(N2C(=O)NC(=O)/C(=C\c3ccc([N+](=O)[O-])s3)C2=O)c1		8.91 µM (active)
O=C(O)CN(Cc1ccco1)S(=O)(=O)c1ccccc1	-3.68% [at 11.4 µM]	
CCOc1ccc(C2CC(=O)c3c([nH]c(C(=O)OCc4ccccc4)c3C)C2)cc1 (centres undefined)	0.0883%	
Cc1ccc(CSCC(N)C(=O)O)cc1 (centres undefined)		28.2 µM (active)
COc1cccc(CNCCSc2nnnn2C)c1OCc1ccccc1Cl	-1.07%	
Cc1ccccc1CN1CCNC(=O)C1CC(=O)NCCC1=CCCCC1 (centres undefined)	-11.2%	
Cc1ccccc1-c1nc(CS(=O)(=O)CC(=O)Nc2cc(Cl)cc(Cl)c2)c(C)o1	-0.424%	
Cc1ccc(Cn2c(=O)n(Cc3nc(-c4ccccc4)no3)c(=O)c3cc4c(cc32)OCO4)cc1	-1.74%	
CCNCCC(=O)N1c2ccccc2Sc2ccc(NC(=O)OCC)cc21	-0.642%	
CC(C)c1ccc(NS(=O)(=O)c2ccc3[nH]cc(C(=O)NC4CCCC4)c(=O)c3c2)cc1	7.55%	
Cc1ccc(/C=C/C(=O)Nc2ccc([N+](=O)[O-])c(NC(=O)/C=C/c3ccc(C)o3)c2)o1		22.4 µM (active)
COc1cc(NS(=O)(=O)c2ccc(NC(=S)NC(=O)c3ccc(Br)cc3)cc2)ncn1		17.8 µM (active)
COc1ccccc1OCC(=O)Nc1ccccc1C(=O)NC1CC1	-1.12%	
NS(=O)(=O)c1ccc(NC(=S)NC(=O)c2cccnc2)cc1		22.4 µM (active)
C#CCNC(=O)C1=C[C@@H](c2ccccc2)[C@H](CCCO)[C@@H](OCC)O1		35.5 µM (active)
CC(=O)c1ccc(OC(NC(=O)Cc2ccccc2)C(Cl)(Cl)Cl)cc1 (centres undefined)		22.4 µM (active)
COc1cccc(OCCn2c(-c3ccc(Br)cc3)nc3ccccc3c2=O)c1	-2.8%	

SMILES	activity change, negative = inhibition	Potency
CC(=O)Nc1ccc(CN2CCN(Cc3ccc(F)c(F)c3)C(CCO)C2)cc1 (centres undefined)		20 µM (active)
COc1ccc(NC(=O)/C(Cl)=C(/Cl)S(=O)Cc2ccc(C)cc2)cn1 (centres undefined)	0%	
CCCCn1c(N)c(N(CC)C(=O)/C=C/c2ccco2)c(=O)[nH]c1=O		22.4 µM (active)
Cc1nc(N2CCOCC2)c2c(C(=O)NCc3cccc(Cl)c3)c(C)oc2n1	4.57%	
O=C(NCc1ccccc1)C1=C[C@@H](c2ccc(C(F)(F)F)cc2)C[C@@H](OCc2ccc(CO)cc2)O1	-28.1%	
COc1ccc(C2=NC(c3ccncc3)=Nc3ccc(Br)cc3N2)cc1	-3.27%	
O=C(O)CCS(=O)(=O)c1ccc(-c2ccccc2)cc1	-10.8%	
CCOc1ccc(C(=O)c2cn(Cc3ccc(F)cc3)c3ccc(F)cc3c2=O)cc1	-1.64%	
Cc1ccc(N2CC(c3nnc(Cc4ccccc4Cl)o3)CC2=O)cc1 (centres undefined)	12%	
COc1ccc2[nH]c3c(c2c1)CCN(C(=O)CCC1CCCC1)C3c1ccc(F)cc1 (centres undefined)	-6.55%	
Cc1ccn2c(Nc3ccc4c(c3)OCCO4)c(-c3ccc(C)s3)nc2c1	4.83%	
COc1ccc(-n2c(C)nc3c(cnn3-c3ccc(F)cc3)c2=O)cc1	7.03%	
CCOC(=O)c1oc2c(CN3CCN(CCO)CC3)c(O)c(CC)cc2c(=O)c1-c1nc2ccccc2s1	-26.4%	
CC1=C(C)C(=O)OC(C(C)C2CCC3C4CC=C5CC(OC6OC(COC7OC(CO)C(O)C(O)C7O)C(O)C(O)C6O)CC(O)C5(C)C4CCC23C)C1 (centres undefined)	-24.4%	
CCOc1ccccc1NC(=S)NC(=O)CCc1ccccc1		7.94 µM (active)
COc1ccc(OC)c(C(c2nnnn2C(C)(C)C)N2CCc3ccccc3C2)c1 (centres undefined)	9.36%	
CCOC(=O)COc1cc(OCC(=O)OCC)c2c(=O)cc(-c3ccccc3)oc2c1	-8.08%	
COc1ccc(C(=O)NCCNc2ccc([N+](=O)[O-])cn2)cc1	-19.1%	
O=C(Nc1cccnc1)c1cc2cc(Br)ccc2oc1=O	-25.1%	
CCOc1ccc(C(=O)c2cn(Cc3ccccc3OC)c3ccc(F)cc3c2=O)cc1	1.39%	
CCc1c(C)sc(NC(=O)C2c3ccccc3Oc3ccccc32)c1C(=O)OC(C)C	1.16%	
COc1cccc(C(=O)NC2(C(F)(F)F)C(=O)Nc3c2c(=O)[nH]c(=O)n3-c2ccc(C)cc2)c1 (centres undefined)	6.41%	
Cc1oc2ncnc(N3CCOCC3)c2c1C(=O)NCCc1ccccc1	0.044%	
Cc1ccc(-c2noc(-c3nnn(-c4cccc(C(F)(F)F)c4)c3N)n2)cc1	7.72%	
